Legend:
Assay in all cases: DAPPL (digital affinity profiling via proximity ligation, sequencing); 10 mM Tris-HCl pH 7.5, 50 mM NaCl, 1 mM DTT, 4% glycerol, room temperature, 30 min; GST-TFs on glutathione beads, 16-mer random dsDNA library, 0.1% formaldehyde crosslink after washing; high values mean tight binding
Settings in all cases: protein: recombinant; tags: N-terminal GST; dsDNA, one strand shown
FLI1 = molecular target: T1, FLI1 (Homo sapiens, UniProt Q01543 1-452)
T1 sequence: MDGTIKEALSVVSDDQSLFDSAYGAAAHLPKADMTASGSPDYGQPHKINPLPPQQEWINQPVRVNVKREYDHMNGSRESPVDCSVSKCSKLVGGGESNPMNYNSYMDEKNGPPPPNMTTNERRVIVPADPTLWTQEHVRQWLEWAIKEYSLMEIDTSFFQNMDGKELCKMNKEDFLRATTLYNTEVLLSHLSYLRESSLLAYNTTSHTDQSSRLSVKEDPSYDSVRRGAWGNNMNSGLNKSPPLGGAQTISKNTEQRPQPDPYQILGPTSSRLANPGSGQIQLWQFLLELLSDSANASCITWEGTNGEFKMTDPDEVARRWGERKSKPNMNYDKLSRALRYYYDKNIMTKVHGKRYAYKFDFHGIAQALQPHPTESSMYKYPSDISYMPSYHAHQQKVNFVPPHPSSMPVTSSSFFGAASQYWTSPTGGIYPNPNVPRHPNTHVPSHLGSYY
Procedure, shortened: (§1)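 Human transcription factors were made in yeast as GST fusions, captured on glutathione beads and barcoded with DNA. With a tag-only sample included, the pool was incubated with 200 nmole of a random double-stranded 16-mer DNA library in Tris/NaCl/DTT/glycerol buffer at room temperature for 30 min, then crosslinked with 0.1% formaldehyde after washing, ligated by proximity, amplified and sequenced. For binding signal, each hexamer's read frequency for a factor is divided by its frequency for the tag-only sample.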

ELK1 = molecular target: T2, ELK1 (Homo sapiens, UniProt P19419 1-428)
T2 sequence: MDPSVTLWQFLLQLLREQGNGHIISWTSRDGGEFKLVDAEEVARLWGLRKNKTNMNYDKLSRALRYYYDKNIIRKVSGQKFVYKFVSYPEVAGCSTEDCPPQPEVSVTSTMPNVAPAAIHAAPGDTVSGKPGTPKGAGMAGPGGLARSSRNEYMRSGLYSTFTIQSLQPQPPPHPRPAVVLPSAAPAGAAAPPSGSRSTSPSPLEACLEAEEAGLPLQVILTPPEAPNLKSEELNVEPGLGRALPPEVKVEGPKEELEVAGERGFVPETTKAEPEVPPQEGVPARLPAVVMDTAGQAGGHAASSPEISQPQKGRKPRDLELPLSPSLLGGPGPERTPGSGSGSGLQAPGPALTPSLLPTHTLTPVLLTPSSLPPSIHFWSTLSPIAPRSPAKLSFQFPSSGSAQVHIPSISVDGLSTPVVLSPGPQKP
Procedure, shortened: as §1

GABPA = molecular target: T3, GABPA (Homo sapiens, UniProt Q06546 1-454)
T3 sequence: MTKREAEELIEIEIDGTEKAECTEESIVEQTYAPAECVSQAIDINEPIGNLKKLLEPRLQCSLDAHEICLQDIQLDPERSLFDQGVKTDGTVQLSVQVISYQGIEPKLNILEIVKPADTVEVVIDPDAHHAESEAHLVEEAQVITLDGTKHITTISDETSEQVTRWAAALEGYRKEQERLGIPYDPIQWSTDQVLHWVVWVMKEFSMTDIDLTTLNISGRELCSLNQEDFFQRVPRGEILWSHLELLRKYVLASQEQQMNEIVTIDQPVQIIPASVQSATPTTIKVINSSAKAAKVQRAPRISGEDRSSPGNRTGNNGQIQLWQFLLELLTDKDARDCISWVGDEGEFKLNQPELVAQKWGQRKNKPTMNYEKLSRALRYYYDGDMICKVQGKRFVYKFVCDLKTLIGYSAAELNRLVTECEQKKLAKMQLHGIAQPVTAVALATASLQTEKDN
Procedure, shortened: as §1

ERG = molecular target: T4, ERG (Homo sapiens, UniProt P11308 1-479)
T4 sequence: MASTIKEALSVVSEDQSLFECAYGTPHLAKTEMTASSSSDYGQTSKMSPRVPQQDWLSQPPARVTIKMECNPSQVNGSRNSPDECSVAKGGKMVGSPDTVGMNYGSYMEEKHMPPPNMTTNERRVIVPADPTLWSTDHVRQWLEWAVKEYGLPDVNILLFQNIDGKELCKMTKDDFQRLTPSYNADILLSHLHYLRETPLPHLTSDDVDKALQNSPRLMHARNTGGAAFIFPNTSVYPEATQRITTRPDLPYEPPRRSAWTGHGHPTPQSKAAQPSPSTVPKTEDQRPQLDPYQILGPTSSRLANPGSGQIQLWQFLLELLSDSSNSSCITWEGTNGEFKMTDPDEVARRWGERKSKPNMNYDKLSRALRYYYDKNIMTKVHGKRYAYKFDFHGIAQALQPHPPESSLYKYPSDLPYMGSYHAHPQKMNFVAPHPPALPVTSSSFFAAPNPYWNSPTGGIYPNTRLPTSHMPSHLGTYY
Procedure, shortened: as §1

ELF1 = ELF1 (Homo sapiens, UniProt P32519 1-619)
Procedure, shortened: as §1

EHF = molecular target: T5, EHF (Homo sapiens, UniProt Q9NZC4 1-300)
T5 sequence: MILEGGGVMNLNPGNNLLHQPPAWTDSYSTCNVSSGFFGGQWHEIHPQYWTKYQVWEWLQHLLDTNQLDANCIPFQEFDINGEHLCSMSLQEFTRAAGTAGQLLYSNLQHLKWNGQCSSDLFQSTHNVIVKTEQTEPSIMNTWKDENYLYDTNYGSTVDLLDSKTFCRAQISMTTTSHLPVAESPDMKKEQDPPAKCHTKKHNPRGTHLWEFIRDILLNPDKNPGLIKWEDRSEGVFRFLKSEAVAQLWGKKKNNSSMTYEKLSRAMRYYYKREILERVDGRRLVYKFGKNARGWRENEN
Procedure, shortened: as §1

SPI1 [1] = molecular target: SPI1 (Homo sapiens, UniProt P17947 1-270)
Procedure, shortened: as §1

SPIB = SPIB (Homo sapiens, UniProt Q01892 1-262)
Procedure, shortened: as §1

ELK3 = molecular target: T6, ELK3 (Homo sapiens, UniProt P41970 1-407)
T6 sequence: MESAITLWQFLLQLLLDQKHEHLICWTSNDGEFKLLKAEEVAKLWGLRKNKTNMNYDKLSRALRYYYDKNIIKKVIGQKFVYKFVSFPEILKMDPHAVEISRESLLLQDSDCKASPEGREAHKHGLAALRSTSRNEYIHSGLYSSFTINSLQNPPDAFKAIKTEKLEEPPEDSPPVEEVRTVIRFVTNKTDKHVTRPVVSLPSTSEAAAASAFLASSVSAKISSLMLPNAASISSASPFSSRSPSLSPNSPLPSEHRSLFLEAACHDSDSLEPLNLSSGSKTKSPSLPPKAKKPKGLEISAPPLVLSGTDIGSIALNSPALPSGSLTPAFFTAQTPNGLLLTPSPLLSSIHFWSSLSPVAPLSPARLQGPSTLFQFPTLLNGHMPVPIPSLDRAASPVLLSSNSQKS
Procedure, shortened: as §1

SPI1 [2] = molecular target: SPI1 (Homo sapiens, UniProt P17947 1-270); remark: listed apart in the source
Procedure, shortened: as §1

Chain of SPIB (Q01892 whole entry): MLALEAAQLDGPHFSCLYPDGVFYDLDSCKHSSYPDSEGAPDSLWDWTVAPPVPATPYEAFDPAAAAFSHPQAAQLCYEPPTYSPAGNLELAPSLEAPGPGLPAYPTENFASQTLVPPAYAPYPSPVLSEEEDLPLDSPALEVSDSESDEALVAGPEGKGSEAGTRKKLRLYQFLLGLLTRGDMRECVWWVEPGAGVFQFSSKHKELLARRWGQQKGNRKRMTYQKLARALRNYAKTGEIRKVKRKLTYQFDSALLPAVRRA
Chain of ELF1 (P32519 whole entry): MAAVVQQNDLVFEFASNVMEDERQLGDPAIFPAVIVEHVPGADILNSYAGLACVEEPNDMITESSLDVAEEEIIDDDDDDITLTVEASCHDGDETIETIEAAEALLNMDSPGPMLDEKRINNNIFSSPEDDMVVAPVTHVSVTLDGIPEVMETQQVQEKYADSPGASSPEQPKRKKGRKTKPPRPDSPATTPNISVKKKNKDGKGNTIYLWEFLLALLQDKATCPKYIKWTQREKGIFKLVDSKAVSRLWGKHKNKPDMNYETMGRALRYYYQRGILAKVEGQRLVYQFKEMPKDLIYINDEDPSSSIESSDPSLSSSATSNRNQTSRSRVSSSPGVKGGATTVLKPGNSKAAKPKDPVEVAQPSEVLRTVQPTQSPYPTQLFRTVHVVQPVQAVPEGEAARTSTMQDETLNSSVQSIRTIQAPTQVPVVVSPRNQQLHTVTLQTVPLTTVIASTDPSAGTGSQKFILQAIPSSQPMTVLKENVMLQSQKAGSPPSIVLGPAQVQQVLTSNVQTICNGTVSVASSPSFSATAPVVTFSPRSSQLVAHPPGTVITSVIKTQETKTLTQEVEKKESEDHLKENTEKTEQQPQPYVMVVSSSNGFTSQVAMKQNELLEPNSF

Sequence	binding signal (FLI1)	binding signal (ELK1)	binding signal (GABPA)	binding signal (ERG)	binding signal (ELF1)	binding signal (EHF)	binding signal (SPI1 [1])	binding signal (SPIB)	binding signal (ELK3)	binding signal (SPI1 [2])
AAGTTC	1.36 fold enrichment (6-mer frequency, TF over GST control)	1.36 fold enrichment (6-mer frequency, TF over GST control)	1.47 fold enrichment (6-mer frequency, TF over GST control)	1.36 fold enrichment (6-mer frequency, TF over GST control)	1.34 fold enrichment (6-mer frequency, TF over GST control)	1.35 fold enrichment (6-mer frequency, TF over GST control)	1.54 fold enrichment (6-mer frequency, TF over GST control)	1.51 fold enrichment (6-mer frequency, TF over GST control)	1.36 fold enrichment (6-mer frequency, TF over GST control)	–
TCTCCT	1.45 fold enrichment (6-mer frequency, TF over GST control)	1.41 fold enrichment (6-mer frequency, TF over GST control)	1.53 fold enrichment (6-mer frequency, TF over GST control)	1.37 fold enrichment (6-mer frequency, TF over GST control)	1.38 fold enrichment (6-mer frequency, TF over GST control)	1.43 fold enrichment (6-mer frequency, TF over GST control)	1.6 fold enrichment (6-mer frequency, TF over GST control)	1.4 fold enrichment (6-mer frequency, TF over GST control)	1.46 fold enrichment (6-mer frequency, TF over GST control)	–
CTCATT	1.45 fold enrichment (6-mer frequency, TF over GST control)	1.32 fold enrichment (6-mer frequency, TF over GST control)	1.44 fold enrichment (6-mer frequency, TF over GST control)	1.38 fold enrichment (6-mer frequency, TF over GST control)	1.55 fold enrichment (6-mer frequency, TF over GST control)	1.57 fold enrichment (6-mer frequency, TF over GST control)	1.82 fold enrichment (6-mer frequency, TF over GST control)	1.61 fold enrichment (6-mer frequency, TF over GST control)	1.12 fold enrichment (6-mer frequency, TF over GST control)	–
AACCAA	1.24 fold enrichment (6-mer frequency, TF over GST control)	1.22 fold enrichment (6-mer frequency, TF over GST control)	1.25 fold enrichment (6-mer frequency, TF over GST control)	1.16 fold enrichment (6-mer frequency, TF over GST control)	1.22 fold enrichment (6-mer frequency, TF over GST control)	1.22 fold enrichment (6-mer frequency, TF over GST control)	1.19 fold enrichment (6-mer frequency, TF over GST control)	1.15 fold enrichment (6-mer frequency, TF over GST control)	1.19 fold enrichment (6-mer frequency, TF over GST control)	–
TATTTG	1.52 fold enrichment (6-mer frequency, TF over GST control)	1.41 fold enrichment (6-mer frequency, TF over GST control)	1.43 fold enrichment (6-mer frequency, TF over GST control)	1.47 fold enrichment (6-mer frequency, TF over GST control)	1.35 fold enrichment (6-mer frequency, TF over GST control)	1.45 fold enrichment (6-mer frequency, TF over GST control)	1.46 fold enrichment (6-mer frequency, TF over GST control)	1.46 fold enrichment (6-mer frequency, TF over GST control)	1.39 fold enrichment (6-mer frequency, TF over GST control)	–
ATTTCC	3.94 fold enrichment (6-mer frequency, TF over GST control)	3.9 fold enrichment (6-mer frequency, TF over GST control)	3.59 fold enrichment (6-mer frequency, TF over GST control)	5.18 fold enrichment (6-mer frequency, TF over GST control)	3.51 fold enrichment (6-mer frequency, TF over GST control)	4.16 fold enrichment (6-mer frequency, TF over GST control)	–	4.18 fold enrichment (6-mer frequency, TF over GST control)	4.09 fold enrichment (6-mer frequency, TF over GST control)	3.71 fold enrichment (6-mer frequency, TF over GST control)
TTACCA	1.12 fold enrichment (6-mer frequency, TF over GST control)	1.06 fold enrichment (6-mer frequency, TF over GST control)	1.04 fold enrichment (6-mer frequency, TF over GST control)	1.11 fold enrichment (6-mer frequency, TF over GST control)	1.13 fold enrichment (6-mer frequency, TF over GST control)	1.03 fold enrichment (6-mer frequency, TF over GST control)	1.11 fold enrichment (6-mer frequency, TF over GST control)	1.12 fold enrichment (6-mer frequency, TF over GST control)	1.14 fold enrichment (6-mer frequency, TF over GST control)	–

From PMC7862700, “An all-to-all approach to the identification of sequence-specific readers for epigenetic DNA modifications on cytosine”
